The record followed here is PubChem BioAssay.

SMILES strings stand for the structures. Where “and” joins values, the source holds several entries; their conditions need not be identical. Equal entries are not always repeated. A number with no mark means an inactive call. Calls of active or inactive are those of the source. Cut-off read from the data, not from the text of the source, unless noted: active = inhibition above about 30%; inactive = the rest.

The target in test [1] is Nuclear receptor coactivator 3 (Homo sapiens) (UniProt Q9Y6Q9). As to the kind of experiment: NCOA3 GAL4-fusion reporter inhibition – cell-based, luminescence, quadruplicate, confirmation (AID 588792;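 active = mean inhibition over 43.08%, the solvent-only control mean plus 3 SD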;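 note: 0% = DMSO treated cells and 100% = gossypol at 36 µM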). To be noted: HEK293 GAL4-SRC3 luciferase reporter, at 3.6 µM, active compounds read high. For orientation: In a reporter assay the amount or activity of a reporter protein is the signal.
Chain of Nuclear receptor coactivator 3 (Homo sapiens) (Q9Y6Q9 whole entry, looked up, the tested form may be a part): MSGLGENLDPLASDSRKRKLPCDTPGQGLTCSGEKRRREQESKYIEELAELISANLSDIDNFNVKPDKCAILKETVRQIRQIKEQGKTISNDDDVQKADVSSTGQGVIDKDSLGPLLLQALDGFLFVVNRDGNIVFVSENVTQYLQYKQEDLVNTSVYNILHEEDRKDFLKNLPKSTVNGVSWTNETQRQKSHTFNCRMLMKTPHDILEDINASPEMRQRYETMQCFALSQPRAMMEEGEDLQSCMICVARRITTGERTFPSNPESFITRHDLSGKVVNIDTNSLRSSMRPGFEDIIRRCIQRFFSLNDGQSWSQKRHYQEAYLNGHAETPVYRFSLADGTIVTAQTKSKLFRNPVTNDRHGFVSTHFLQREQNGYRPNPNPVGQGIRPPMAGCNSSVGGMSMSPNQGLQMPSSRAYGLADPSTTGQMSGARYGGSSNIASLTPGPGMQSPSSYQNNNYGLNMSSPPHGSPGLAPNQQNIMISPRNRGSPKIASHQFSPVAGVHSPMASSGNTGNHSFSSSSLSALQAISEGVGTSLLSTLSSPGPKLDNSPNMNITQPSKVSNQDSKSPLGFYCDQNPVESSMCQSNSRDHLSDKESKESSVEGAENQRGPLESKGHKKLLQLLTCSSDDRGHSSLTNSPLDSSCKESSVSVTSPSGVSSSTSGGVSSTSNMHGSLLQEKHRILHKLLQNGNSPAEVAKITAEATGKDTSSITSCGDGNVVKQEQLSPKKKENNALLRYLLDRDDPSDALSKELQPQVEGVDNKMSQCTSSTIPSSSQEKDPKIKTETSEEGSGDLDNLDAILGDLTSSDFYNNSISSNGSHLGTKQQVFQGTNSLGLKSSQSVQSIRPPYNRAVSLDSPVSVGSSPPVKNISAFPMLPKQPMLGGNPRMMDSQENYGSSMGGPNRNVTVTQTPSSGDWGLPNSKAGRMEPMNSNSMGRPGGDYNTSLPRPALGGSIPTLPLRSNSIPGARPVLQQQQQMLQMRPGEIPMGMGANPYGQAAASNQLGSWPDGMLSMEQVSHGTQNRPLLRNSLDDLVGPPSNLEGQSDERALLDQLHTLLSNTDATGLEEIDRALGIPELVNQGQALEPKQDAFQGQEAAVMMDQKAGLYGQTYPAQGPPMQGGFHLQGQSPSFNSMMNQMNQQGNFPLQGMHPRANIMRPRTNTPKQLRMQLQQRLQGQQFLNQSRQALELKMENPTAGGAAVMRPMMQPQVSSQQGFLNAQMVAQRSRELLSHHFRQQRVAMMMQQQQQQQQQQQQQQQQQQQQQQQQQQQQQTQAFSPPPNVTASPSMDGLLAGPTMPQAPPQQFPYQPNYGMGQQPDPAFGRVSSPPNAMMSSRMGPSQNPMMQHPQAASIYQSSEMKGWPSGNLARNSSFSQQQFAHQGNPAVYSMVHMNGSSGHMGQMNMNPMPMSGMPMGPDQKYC

For test [2], the system named is transactivating tegument protein VP16 (Human herpesvirus 1), Gal4-VP16 luciferase reporter. Put plainly: repression of VP16-driven luciferase reporter – cell-based, luminescence, high throughput, counter-screen for SRC3 inhibitor project (AID 588794). To be noted: mammalian cells, at 3.6 µM, active compounds read high.
The target in test [3] is Nuclear receptor coactivator 1 (Homo sapiens) (UniProt Q15788). As to the kind of experiment: NCOA1 GAL4-fusion reporter inhibition – cell-based, luminescence, quadruplicate, confirmation (AID 588820;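 active = mean inhibition above 46.68%, the untreated control wells mean plus 3 SD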;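 note: 0% = DMSO wells and 100% = gossypol 36 µM treated wells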). To be noted: HEK293 GAL4-SRC1 luciferase reporter, at 3.6 µM, active compounds read high.
Chain of Nuclear receptor coactivator 1 (Homo sapiens) (Q15788 whole entry, looked up, the tested form may be a part): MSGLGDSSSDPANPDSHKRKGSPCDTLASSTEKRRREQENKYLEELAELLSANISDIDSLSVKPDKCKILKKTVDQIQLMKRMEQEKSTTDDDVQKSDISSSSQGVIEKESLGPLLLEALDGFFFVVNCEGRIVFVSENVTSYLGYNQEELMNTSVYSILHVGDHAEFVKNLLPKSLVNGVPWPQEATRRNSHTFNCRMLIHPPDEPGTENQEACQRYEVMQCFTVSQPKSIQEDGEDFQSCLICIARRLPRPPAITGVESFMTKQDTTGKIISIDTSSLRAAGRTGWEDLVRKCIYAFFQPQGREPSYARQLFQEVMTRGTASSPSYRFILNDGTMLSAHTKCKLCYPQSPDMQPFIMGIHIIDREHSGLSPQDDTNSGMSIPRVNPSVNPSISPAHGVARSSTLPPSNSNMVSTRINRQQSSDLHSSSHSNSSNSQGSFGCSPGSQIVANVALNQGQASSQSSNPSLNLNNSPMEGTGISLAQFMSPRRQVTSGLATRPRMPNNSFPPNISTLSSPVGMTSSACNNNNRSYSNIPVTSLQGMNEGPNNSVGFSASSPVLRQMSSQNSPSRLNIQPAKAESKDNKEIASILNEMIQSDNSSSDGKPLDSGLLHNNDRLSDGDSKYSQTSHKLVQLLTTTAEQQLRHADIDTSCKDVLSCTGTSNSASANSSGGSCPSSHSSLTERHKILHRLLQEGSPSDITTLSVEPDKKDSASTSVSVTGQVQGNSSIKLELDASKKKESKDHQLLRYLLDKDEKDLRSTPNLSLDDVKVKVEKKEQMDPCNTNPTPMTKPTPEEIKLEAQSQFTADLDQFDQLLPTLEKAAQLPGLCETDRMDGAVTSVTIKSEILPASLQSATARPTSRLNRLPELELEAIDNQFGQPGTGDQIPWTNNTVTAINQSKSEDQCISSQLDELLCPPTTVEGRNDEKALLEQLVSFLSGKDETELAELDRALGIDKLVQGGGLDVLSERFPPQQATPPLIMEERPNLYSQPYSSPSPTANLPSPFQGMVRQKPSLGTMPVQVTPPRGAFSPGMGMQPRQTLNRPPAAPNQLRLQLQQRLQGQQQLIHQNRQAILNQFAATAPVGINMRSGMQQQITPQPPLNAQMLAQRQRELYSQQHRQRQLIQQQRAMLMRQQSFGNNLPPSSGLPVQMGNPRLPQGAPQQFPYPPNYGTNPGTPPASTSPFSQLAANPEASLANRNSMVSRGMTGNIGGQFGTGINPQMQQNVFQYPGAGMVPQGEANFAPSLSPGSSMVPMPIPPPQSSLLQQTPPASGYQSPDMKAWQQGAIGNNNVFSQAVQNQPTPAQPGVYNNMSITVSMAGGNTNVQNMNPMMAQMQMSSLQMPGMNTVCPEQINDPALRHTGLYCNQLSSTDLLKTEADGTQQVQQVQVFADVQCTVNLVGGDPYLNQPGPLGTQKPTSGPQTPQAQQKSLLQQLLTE
Test [4] in a line: repression of VP16-driven luciferase reporter – cell-based, luminescence, high throughput, counter-screen for SRC1 inhibitor project (AID 588824; in the data active = inhibition above about 25%). To be noted: cell-based VP16 transactivation luciferase luminescence; at 3.6 µM; active compounds read high.
A short description of test [5]: StAR promoter reporter inhibitors, counter-screen for LRH-1 inverse agonist project, cell-based, luminescence, high throughput (AID 651611; in the data active = inhibition above about 28%). To be noted: StAR promoter luciferase reporter counterscreen, at 3.6 µM, active compounds read high. (The purpose of a counterscreen is to sort out artefacts and off-target activity.)
For test [6], the target named is Nuclear receptor subfamily 5 group A member 2 (Homo sapiens) (UniProt O00482). As to the kind of experiment: NR5A2 activity suppression in reporter cells – cell-based, luminescence, confirmation (AID 651613; in the data active = inhibition above about 42%;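 note: HEK293T cells co-transfected with LRH-1 and StAR promoter luciferase reporter; 0% = vehicle wells and 100% = parental cells lacking receptor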). To be noted: cell-based LRH-1 luciferase reporter, inverse agonism; at 3.6 µM; active compounds read high.
For test [7], the target named is Steroidogenic factor 1 (Homo sapiens) (UniProt Q13285). As to the kind of experiment: inverse agonism at SF1 nuclear receptor – cell-based, luminescence, high throughput, counter-screen for LRH-1 inverse agonist project (AID 651614; in the data active = inhibition above about 44%;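 note: cells cotransfected with StAR promoter reporter and SF1 expression vector; 0% = vehicle on cells with receptor and 100% = vehicle on cells lacking receptor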). To be noted: cell-based SF1 luciferase reporter, at 3.6 µM, active compounds read high.
Chain of Steroidogenic factor 1 (Homo sapiens) (Q13285 whole entry, looked up, the tested form may be a part): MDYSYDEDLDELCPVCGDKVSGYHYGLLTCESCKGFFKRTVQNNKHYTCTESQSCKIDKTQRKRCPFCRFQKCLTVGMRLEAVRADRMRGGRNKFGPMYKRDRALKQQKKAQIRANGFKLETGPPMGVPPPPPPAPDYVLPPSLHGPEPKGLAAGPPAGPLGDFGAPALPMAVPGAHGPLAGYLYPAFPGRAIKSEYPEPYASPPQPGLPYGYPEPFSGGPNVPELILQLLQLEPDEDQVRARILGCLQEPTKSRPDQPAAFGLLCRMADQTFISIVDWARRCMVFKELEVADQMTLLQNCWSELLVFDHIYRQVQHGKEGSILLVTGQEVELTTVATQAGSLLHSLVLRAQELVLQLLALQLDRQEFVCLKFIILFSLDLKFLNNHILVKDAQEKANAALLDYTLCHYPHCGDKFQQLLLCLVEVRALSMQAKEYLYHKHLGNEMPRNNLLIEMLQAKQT
Test [8] in a line: compounds suppressing VP16-driven luciferase signal – cell-based, luminescence, high throughput, counter-screen for LRH-1 inverse agonist project (AID 651615; in the data active = inhibition above about 33%). To be noted: Gal4-VP16 luciferase reporter cells, at 3.6 µM, active compounds read high.
Test [9] relates to transactivating tegument protein VP16 (Human herpesvirus 1). Put plainly: compounds suppressing VP16-driven luciferase signal – cell-based, luminescence, single concentration, counter-screen for SRC2 inhibitor project (AID 652007; in the data active = inhibition above about 36%). To be noted: cell-based VP16 transactivation luciferase reporter, at 8.9 µM, active compounds read high.
Test [10] deals with Nuclear receptor coactivator 2 (Homo sapiens) (UniProt Q15596). As to the kind of experiment: inhibition of GAL4-SRC2 driven luciferase expression – cell-based, luminescence, HEK293, triplicate, confirmation (AID 652008;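 active = mean inhibition above 46.5%, the solvent-only control mean plus 3 SD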;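 note: 0% = DMSO-treated cells and 100% = Gossypol at 36 µM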). To be noted: HEK293 GAL4-SRC2 luciferase reporter, at 8.9 µM, active compounds read high.
Chain of Nuclear receptor coactivator 2 (Homo sapiens) (Q15596 whole entry, looked up, the tested form may be a part): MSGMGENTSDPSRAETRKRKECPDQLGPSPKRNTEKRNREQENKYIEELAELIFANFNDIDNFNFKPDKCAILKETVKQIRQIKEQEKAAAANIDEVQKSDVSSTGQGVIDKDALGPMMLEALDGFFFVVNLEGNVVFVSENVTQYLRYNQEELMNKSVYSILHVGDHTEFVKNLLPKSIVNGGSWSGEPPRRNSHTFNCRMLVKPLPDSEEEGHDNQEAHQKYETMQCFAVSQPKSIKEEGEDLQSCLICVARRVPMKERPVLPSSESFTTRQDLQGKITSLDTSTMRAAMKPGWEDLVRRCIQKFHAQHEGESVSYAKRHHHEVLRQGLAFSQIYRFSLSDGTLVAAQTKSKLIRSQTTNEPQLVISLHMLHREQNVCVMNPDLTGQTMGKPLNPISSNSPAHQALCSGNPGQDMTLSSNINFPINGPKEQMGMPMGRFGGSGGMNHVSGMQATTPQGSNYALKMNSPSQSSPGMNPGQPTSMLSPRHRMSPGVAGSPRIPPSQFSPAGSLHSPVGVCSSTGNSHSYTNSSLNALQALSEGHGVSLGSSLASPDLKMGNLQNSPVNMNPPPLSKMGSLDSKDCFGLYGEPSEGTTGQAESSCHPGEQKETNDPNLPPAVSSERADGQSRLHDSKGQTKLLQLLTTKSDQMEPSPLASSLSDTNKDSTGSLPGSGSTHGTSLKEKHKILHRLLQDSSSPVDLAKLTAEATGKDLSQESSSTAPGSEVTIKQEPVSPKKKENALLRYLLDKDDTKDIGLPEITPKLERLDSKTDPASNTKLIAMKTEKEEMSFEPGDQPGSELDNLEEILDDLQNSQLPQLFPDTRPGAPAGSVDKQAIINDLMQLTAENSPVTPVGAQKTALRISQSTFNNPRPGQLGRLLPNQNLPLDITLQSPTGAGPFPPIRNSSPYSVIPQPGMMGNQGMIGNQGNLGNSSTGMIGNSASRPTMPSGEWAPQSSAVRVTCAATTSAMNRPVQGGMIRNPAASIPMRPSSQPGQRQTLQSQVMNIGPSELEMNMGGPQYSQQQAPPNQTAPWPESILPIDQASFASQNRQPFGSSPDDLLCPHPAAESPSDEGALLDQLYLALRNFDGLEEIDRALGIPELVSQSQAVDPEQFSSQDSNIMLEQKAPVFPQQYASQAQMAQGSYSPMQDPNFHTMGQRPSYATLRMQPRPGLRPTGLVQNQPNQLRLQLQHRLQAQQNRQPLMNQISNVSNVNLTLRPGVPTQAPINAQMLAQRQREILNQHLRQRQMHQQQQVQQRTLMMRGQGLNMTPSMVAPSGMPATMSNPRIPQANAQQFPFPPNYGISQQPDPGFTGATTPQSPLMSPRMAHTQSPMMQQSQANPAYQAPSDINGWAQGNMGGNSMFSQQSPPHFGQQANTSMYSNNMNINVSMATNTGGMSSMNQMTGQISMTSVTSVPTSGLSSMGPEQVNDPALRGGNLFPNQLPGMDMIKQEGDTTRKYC

With `CC1CC(C)CC(C)C(O)C(C#N)=CC=CCC(C2CCCC2C(=O)O)OC(=O)CC(O)C(C)C1` (stereo not given), the inhibition (in general, the relative decrease from the control value, in per cent) in test [1] was 97.5% (active); in [2], 95.6% (active); in test [3], 89.6% (active); in [4] it was 94.4% (active); in test [5] it was 95.8% (active); in [6] it was 110% (active). Moreover, the inhibition in [7] was 97.9% (active); in test [8] it was 98.7% (active); in test [9] it was 78.4% (active); in test [10], 78.7% (active).
Take `C[C@]12CCC3C(CCC4=CC(O)CC[C@@]43/C=N/O)C1(O)CCC2C1=CC(=O)OC1` (stereo not given in full): the inhibition was 95.1% (active) in test [1]; 79.7% (active) in test [2]; 49.1% (active) in test [3]; 77.8% (active) in [4]; 94.8% (active) in test [5]; 108% (active) in [6]. Also, the inhibition in test [7] was 97% (active); in [8], 82.5% (active); in test [9] it was 63.6% (active); in test [10], 11.4%.
Take `COc1ccc(CN2Cc3cnnn3-c3ccccc3C2C#N)cc1` (stereo not given): the inhibition in [1] was 62.8% (active); in [2] it was 56.2% (active); in test [9], 51.6% (active); in test [10], 49.8% (active).
For `C[C@H]1CCC/C=C/[C@@H]2C[C@H](O)C[C@H]2[C@H](O)/C=C/C(=O)O1`, the inhibition was 70% (active) and 66.5% (active) in [1]; 76.2% (active) and 77.2% (active) in test [2]; 77.6% (active) and 82% (active) in test [5]; 82.1% (active) and 88.7% (active) in test [6]; 75% (active) and 80.4% (active) in test [7]; 78.7% (active) and 78.3% (active) in test [8].
`c1ccc(-c2[nH]c(-c3ccccc3)[n+](CC3CO3)c2-c2ccccc2)cc1` (stereo not given): the inhibition in test [1] is 13.4%; in test [2], -0.66%; in test [9], 22.1%; in [10] it was 30.2%.
Consider `O=C(c1cn(Cc2ccccc2F)c2ncccc12)C(F)(F)F`, for which the inhibition is -9.15% in [3] and -0.44% in test [4].
For `COc1ccc(C(c2nnnn2Cc2ccccc2)N2CCC(n3c(=O)[nH]c4ccccc43)CC2)cc1` (stereo not given), the inhibition is -42.8% in [3] and -11.4% in test [4].
Regarding `CN1CCN(c2cc(N3CCCCCC3)c(F)cc2[N+](=O)[O-])CC1`, the inhibition in [3] is -15.1%; in test [4] it was -7.21%.
Turning to `COC(=O)C1=C(c2ccc(-c3ccccc3)c(F)c2)C[C@@H]2CC[C@H]1N2C(=O)N1CCCCC1`, the inhibition is 18.3% in test [1], 39% (active) in [2], 19.5% in test [9] and 35.4% in test [10].
For `COc1ccc(-n2nnnc2C(CCSC)N2CCC(n3c(=O)[nH]c4ccccc43)CC2)cc1` (stereo not given), the inhibition is -13.8% in test [3] and -1.55% in test [4].
`CCC(C)(C)n1nnnc1CN1CCC(n2c(C)nc3cc(C(F)(F)F)ccc32)CC1`: the inhibition in test [3] was 17.3%; in [4], -2.08%.
Take `CC1CCC/C=C/C2CC(O)CC2C(O)/C=C/C(=O)O1` (stereo not given): the inhibition in test [1] is 64.7% (active); in test [2], 75% (active); in test [5], 78.9% (active); in test [6] it was 86.7% (active); in [7], 80.8% (active); in test [8], 74.8% (active).
As to `C[C@H]1CCC/C=C/[C@@H]2C[C@H](O)C[C@H]2[C@@H](O)/C=C/C(=O)O1`, the inhibition is 64.3% (active) in test [1]; 77.3% (active) in test [2]; 81.5% (active) in test [5]; 85.4% (active) in test [6]; 80% (active) in [7]; 74.8% (active) in test [8].
For the compound `COc1ccc(-n2nnnc2C(c2cccc3ccccc23)N2CCC3(CC2)C(=O)NCN3c2ccccc2)cc1` (stereo not given), the inhibition in [3] was -1.91%; in [4], 5.57%.
In the case of `CC(C)c1oc(=O)cc2c1[C@@H](O)[C@H]1OC(=O)[C@@]3(C)C[C@@H](O)[C@@H](O)[C@@]2(C)C13` (stereo not given in full), the inhibition is 79.4% (active) in test [1]; 67.4% (active) in test [2]; 84.4% (active) in test [5]; 104% (active) in [6]; 90% (active) in test [7]; 77.4% (active) in [8]. In addition, the values for the inhibition in test [9] and in test [10] were 8.02% and 13.1%, respectively.
